# High-throughput results as filed in PubChem.
# KB-3-1 cytotox = qHTS assay for MDR1-selective chemotherapeutics: Primary screen using the parental adenocarcinoma cell KB-3-1 | Potency, µM (series often up to 46.1 µM), hits mostly cytotoxic | AID 1347075, 2019 | KB-3-1 viability, CellTiter-Glo ATP luminescence, 72 h | 400,000 tested, 1.4% active; note: % is set by controls: 0 for no effect and ±100 for the full control effect; nearly all actives have a fitted effect of over 60% in size
#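 Cytotoxicity in the drug-sensitive parental line KB-3-1 was scored as loss of CellTiter-Glo luminescence following 72 h incubation with compound. Values come from curve fitting of normalized concentration-response data.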
# KB-V1 MDR tox = qHTS assay for MDR1-selective chemotherapeutics: Primary screen using the drug-selected MDR subline cells KB-V1 | AID 1347076, 2019 | KB-V1 MDR cells viability, CellTiter-Glo, 72 h | 400,000 tested, 3.4% active | Potency, µM (titrated, usually from 46.1 µM), hits mostly cytotoxic; note: % is set by controls: 0 for no effect and ±100 for the full control effect; nearly all actives have a fitted effect of over 60% in size
#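 Drug-selected KB-V1 cells, grown in DMEM lacking phenol red with 10% FBS, receive compound titrations; after three days at 37 degrees C, surviving cell ATP is quantified by CellTiter-Glo luminescence and responses normalized and curve-fitted.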
# MCF10A rereplic = A quantitative high throughput screen for small molecules that induce DNA re-replication in MCF 10a normal breast cells. MCF 10A DNA re-replication, Hoechst nuclear intensity, 48 h. Potency, µM (highest dose often 46.1 µM), inactives show top-dose activity, positive = re-replication, most hits filed as activators. 350,000 tested, 2.9% active; note: % of control where 0% means no effect; nearly all actives have a fitted effect of over 50% in size
# HT1080NT lethal = qHTS for induction of synthetic lethality in tumor cells producing 2HG: qHTS for the HT-1080-NT fibrosarcoma cell line | 360,000 tested, 1.6% active | HT-1080-NT fibrosarcoma viability, CellTiter-Glo ATP luminescence, 48 h | Potency, µM (series often up to 46.1 µM), inactives show top-dose activity, negative = less viability, most hits filed as cytotoxic;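 note: NT is the 2HG producing partner of a matched IDH1 knockdown line; 0% = DMSO-treated cells and -100% = media-only wells without cells; nearly all actives have a fitted effect of over 55% in size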
#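 HT-1080-NT fibrosarcoma cells (2HG-overproducing), 750 cells/well in RPMI with 5% FBS, dosed after 2 h and incubated 48 h at 37C. CellTiter-Glo luminescence normalized to DMSO and no-cell wells; concentration-response curves fitted and classed.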
# SW480 rereplic = A quantitative high throughput screen for small molecules that induce DNA re-replication in SW480 colon adenocarcinoma cells; AID 624297, 2012; SW480 DNA re-replication, Hoechst DNA content imaging, 48 h; 340,000 tested, 1.8% active; Potency, µM (titrated, usually from 46.1 µM), for inactives: top-dose re-replication activation, usual class: activators; note: % of control where 0% means no effect; nearly all actives have a fitted effect of over 55% in size
#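 Hoechst fluorescence of nuclei (405 nm excitation, 500-530 nm emission) measured by plate-scanning imager after 48 hr compound exposure at 37 C; re-replication scored as increased number of nuclei with elevated intensity.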
# HT1080 IDH1KD tx = qHTS for induction of synthetic lethality in tumor cells producing 2HG: qHTS for the HT-1080-IDH1KD cell line; HT-1080 IDH1 knockdown viability, ATP luminescence, 48 h; Potency, µM (series often up to 46.1 µM), for inactives: top-dose activity, negative = toxicity, actives largely listed as cytotoxic; 360,000 tested, 2% active; AID 686971, 2013;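 note: 0% = DMSO wells and -100% = cell-free medium wells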
#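 HT-1080-IDH1KD cells (IDH1 knocked down), 750/well in RPMI with 5% FBS, treated with compound 48 h at 37 degrees C. Viability by CellTiter-Glo luminescence, normalised to DMSO and no-cell wells; concentration-response curves classed.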
# Starred values were filed as active, the others as inactive; i = inactive; ? = inconclusive; · = not tested or not shown; ! = not active in a repeat; [ ] = dose if it differs, or a comment. Sampled rows, rich in hits. Any-hit rate of the full collection: about 8%. Calls come from the whole dose curve; as a rule, active = well fitted curve in the direction sought with a large enough effect; inconclusive = small, poorly fitted or top-dose-only effect, or another doubt; inactive = no such curve, though single readings can be large; an effect the other way counts as inactive or inconclusive. Potency is the fitted concentration of half-maximal effect.
SMILES,KB-3-1 cytotox,KB-V1 MDR tox,MCF10A rereplic,HT1080NT lethal,SW480 rereplic,HT1080 IDH1KD tx
CCCCc1c(-c2cccc(Cl)c2)ncn1CCc1ccccc1OC,?,10.3µM*,·,?,·,?
O=C(O)CCN1C(=O)/C(=C\c2cccc(Oc3ccccc3)c2)SC1=S,i,i,?,-5.5%,-2.3%,-28.7%
Cc1noc(C)c1COc1ccc(C(=O)N2CC(C)CC(C)C2)cc1 (stereo unspecified),i,i,-1.4%,-5.6%,-2.1%,-1.3%
CCCCCCCCCCCCCCCCOP(=O)([O-])OCC[N+](C)(C)C,·,·,3.6%,·,?,·
Cc1nc2nc[nH]c2cc1Br,i,?,0.8%,3.3%,0.3%,-5.0%
COc1ccc(OC)c(CN2CCC(C(=O)N3CCOCC3)CC2)c1,i,i,?,-5.1%,0.517µM*,-2.0%
Cc1ccc(-n2ncc3c(NNC(=O)c4ccco4)ncnc32)cc1C,i,i,1.5%,-7.3%,-14.3%,-4.4%
CN(C)CCn1c(=N)n(CC(O)c2ccc(Cl)c(Cl)c2)c2ccccc21 (stereo unspecified),?,i,?,23.1µM*,?,?
O=C(NCC1CCCO1)c1cc2n(n1)C(C(F)(F)F)CC(c1ccc(Br)cc1)N2 (stereo unspecified),i,8.2µM*,8.3%,0.5%,0.2%,-4.0%
Cc1cccc(NC(=S)N(CCN(C)C)Cc2cc3cc(C)cc(C)c3[nH]c2=O)c1,i,i,16.9%,-8.0%,4.3%,-6.4%
Cc1ccccc1OCC(O)Cn1c2ccccc2c2ccccc21 (stereo unspecified),i,20.6µM*,-7.4%,?,23.1µM*,?
Cc1ccsc1C(=O)NCCC(c1ccccc1)c1ccccc1,i,i,?,-8.1%,7.4%,-0.1%
CCOC(=O)c1ccc(NC(=O)Nc2ccon2)cc1,0.581µM*,?,1.3µM*,0.581µM*,?,0.92µM*
CCCn1nc(NC(C)=O)c2cc3cccc(C)c3nc21,i,i,18.4µM*,3.2%,18.4µM*,14.9%
O=C1C(Cl)=C(Nc2ccc3cn[nH]c3c2)C(=O)c2ccccc21,?,?,0.581µM*,?,2.31µM*,2.59µM*
OCC[C@@H]1C[C@@H](O)[C@H](O)[C@]2(Cc3ccccc3CO2)O1,i,i,-7.3%,0.0%,-13.9%,13.5%
COc1ccc([C@H]2C[C@@H](n3cc(-c4ccc(F)cc4)nn3)[C@H](O)CN2Cc2cccs2)cc1,?,?,·,-18.2%,·,-21.3%
CCN(CC)S(=O)(=O)c1ccc(NC(=O)c2ccc3c(=O)n4c(nc3c2)CCCCC4)cc1,?,i,·,·,·,·
COc1ccc(-n2cccc2/C=C/[N+](=O)[O-])cc1,?,?,14.6µM*,-0.6%,23.1µM*,?
Cn1nc(C(C)(C)C)cc1C(=O)NCc1ccc(N2CCCC2=O)cc1,0.651µM*,0.581µM*,0.9%,?,12.8%,?
O=C(NCC1CCCO1)c1nn2c(c1Cl)NC(c1ccc(F)cc1)CC2C(F)(F)F (stereo unspecified),i,?,10.8%,-8.3%,-7.0%,-5.2%
Cc1nc(SCCOc2ccccc2F)[nH]c(=O)c1Cc1ccccc1,i,i,6.0%,16.5%,5.4%,29.4%
COc1ccccc1-c1c(C(F)(F)F)oc2cc(OS(C)(=O)=O)ccc2c1=O,?,20.6µM*,1.5%,-0.3%,-4.5%,-11.0%
